What all share (experiment): NCI-60 one-dose screen, 48 h (100 = growth as untreated, 0 = no growth, -100 = all killed)
Assay [1] has as its system SR leukemia. The conditions noted are these: 10 µM unless noted.
For assay [2], the system named is RPMI-8226 leukemia. The conditions noted are these: 10 µM unless noted.
Assay [3] concerns OVCAR-8 ovarian. The conditions noted are these: 10 µM unless noted.
The test system of assay [4] is OVCAR-5 ovarian. The conditions noted are these: 10 µM unless noted.
In assay [5] the test system is OVCAR-4 ovarian. The conditions noted are these: 10 µM.
Assay [6] concerns SK-OV-3 ovarian. The conditions noted are these: 10 µM unless noted.
For assay [7], the system named is IGROV1 ovarian. The conditions noted are these: 10 µM unless noted.
In assay [8] the test system is OVCAR-3 ovarian. The conditions noted are these: 10 µM unless noted.
For assay [9], the system named is HS 578T breast. The conditions noted are these: 10 µM unless noted.
Assay [10] deals with NCI/ADR-RES ovarian. The conditions noted are these: 10 µM unless noted.
Assay [11] deals with T-47D breast. The conditions noted are these: 10 µM unless noted.
For assay [12], the system named is MDA-MB-435 melanoma. The conditions noted are these: 10 µM unless noted.
Assay [13] concerns SW-620 colon. The conditions noted are these: 10 µM unless noted.
The test system of assay [14] is MCF7 breast. The conditions noted are these: 10 µM unless noted.
Assay [15] relates to HCT-116 colon. The conditions noted are these: 10 µM unless noted.
For assay [16], the system named is HCC-2998 colon. The conditions noted are these: 10 µM unless noted.
Assay [17] has as its system KM12 colon. The conditions noted are these: 10 µM unless noted.
Assay [18] concerns BT-549 breast. The conditions noted are these: 10 µM unless noted.

This is part of a sample that, as a whole, favours compounds with a hit. Of some 83,000 tested, about 20% had one in any assay.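 The endpoint reported here, percent growth, reads 100 for growth as untreated, 0 for no net growth and -100 for all cells dead.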 Unmarked numbers belong to inactive results. Activity calls are given as the source filed them. Rule for the calls: active = growth percent below 10; inactive = the rest.

For the molecule `COc1ccc2[nH]c(C(=O)N3CCN(C(=O)OCc4ccc5c(Br)cc(Br)c(O)c5n4)CC3)cc2c1`, the growth was 4.37% (active) in [1]; -38.9% (active) in [2]; -73.2% (active) in [3]; -89.3% (active) in [4]; -85.2% (active) in assay [5]; -70.7% (active) in assay [6]. In addition, the growth was -90.7% (active) in [7]; -93.9% (active) in [8]; -22.5% (active) in assay [9]; -17.4% (active) in assay [10]; -62.5% (active) in assay [11]; -86.6% (active) in [12]. The growth is -70.3% (active) in [13]; -58.4% (active) in [14]; -87.1% (active) in assay [15]; -90.7% (active) in assay [16]; -59.8% (active) in assay [17].

In the case of `CN(Cc1cccc(C(F)(F)F)c1)C(=O)[C@@H](CC(=O)N1CCC(N2CCCCC2)CC1)N1C(=O)[C@@H](N2C(=O)OC[C@@H]2c2ccccc2)[C@H]1/C=C/c1ccccc1`, the growth in [1] is 54.3%; in assay [2] it was 66.9%; in assay [3] it was 93.2%; in [4], 104%; in assay [5] it was 74.2%; in [6], 86.2%. Also, the growth in [7] was 89.6%; in assay [8] it was 92.9%; in [9] it was 61%; in assay [10] it was 99.2%; in [11], 76.3%; in assay [12], 73.1%. Moreover, the growth was 93.2% in assay [13], 65.4% in assay [14], 85.2% in assay [15] and 91.9% in assay [16].

`COc1ccc(-c2cc(-c3ccc(OC)c(OC)c3)nc(SCCCCCC(=O)NO)n2)cc1`: the growth was -1.05% (active) in assay [1]; 29.4% in assay [2]; 37.7% in assay [3]; 52.4% in assay [4]; 76.8% in [5]; 46.6% in assay [6]. Further, the growth in assay [7] was 61.6%; in assay [8], 64.8%; in assay [9], 44.7%; in assay [10], 101%; in [11] it was -1.6% (active); in assay [12], 40.7%. The growth in assay [13] was 32.8%; in [14] it was 54.4%; in [15], 14.6%; in assay [16], 86.7%.

`Cc1ccc2c(c1)C(C)Cc1c(Cl)ncnc1N2C` (stereo not given): the growth is 22.6% in [1]; 28.2% in [2]; 11.9% in [3]; 40.4% in assay [4]; 19.5% in [5]; 15.7% in assay [6]. The growth in assay [7] is 61%; in [8] it was 6.8% (active); in [9] it was 32.7%; in assay [10], 10.7%; in [11], 51.8%; in assay [12], 6.38% (active). Further, the growth in [13] was 16.6%; in [14], 13.5%; in assay [15] it was 12.9%; in [16], 20.5%; in assay [17] it was 9.89% (active).

Consider `Oc1c(CNCCNCc2cc(Cl)cc(Cc3ccccc3)c2O)cc(Cl)cc1Cc1ccccc1`, for which the growth in assay [1] was 5.69% (active); in assay [2], 20.8%; in assay [3], 14.3%; in [4], 52.9%; in assay [5], 27.1%; in [6], 15.4%. In addition, the growth in assay [7] is 12.8%; in [8] it was 29.5%; in assay [9], 40.7%; in assay [10], 8.69% (active); in assay [11], 26.1%; in assay [12] it was 22.8%. The growth in assay [13] was 29.6%; in [14], 17.4%; in [15] it was 18.6%; in assay [16], 20.2%; in assay [17] it was 20.5%.

On to `COc1ccc2c(c1)C(C)Cc1c(ncnc1-n1cnc3ccccc31)N2C` (stereo not given), for which the growth in [1] was 11.8%; in assay [2], 26.5%; in assay [3], 17.8%; in [4] it was 48.7%; in assay [5], 70%; in assay [6] it was 14.5%. Besides, the growth in assay [7] was 50.7%; in [8], 6% (active); in assay [9], 31.6%; in assay [10], 11.3%; in assay [11], 56.9%; in [12] it was 0.335% (active). Also, the growth in assay [13] was 23.8%; in assay [14], 18.6%; in assay [15] it was 10.3%; in [16], 25.4%; in [17], 17.8%.

Regarding `Clc1ccccc1/C=N\Nc1ccccn1`, the growth in [1] was 90.5%; in assay [2], 93.1%; in assay [3], 90.1%; in [4], 104%; in assay [5], 68%; in [6], 84.1%. The growth in [7] was 64%; in [8], 94.1%; in assay [9], 99.4%; in assay [10] it was 91.1%; in assay [11], 62.1%; in assay [18] it was 114%. Further, the growth in [13] was 102%; in [14], 28.4%; in assay [15] it was 107%; in assay [16], 111%; in assay [17], 87.2%.

On to `CC(C)C1=NOC(=O)C1=Cc1cn(-c2cccnc2)nc1-c1ccccc1`, for which the growth is -22.5% (active) in [1]; -16.6% (active) in [2]; 89.9% in [3]; 100% in assay [4]; 103% in [5]; 104% in [6]. Besides, the growth is 102% in [7]; 108% in assay [8]; 106% in assay [9]; 110% in assay [10]; 92.6% in assay [11]; 125% in assay [18]. The growth in assay [12] is 95.1%; in assay [13], 88.8%; in assay [15] it was 81.2%; in assay [16], 111%.

Take `O=C(Nc1cccc(F)c1)c1cc(=O)[nH]c2cc(Br)ccc12`: the growth in assay [1] is 21.8%; in [2], 76.1%; in assay [3], 71.8%; in assay [4], 63.3%; in assay [5] it was 70.6%; in assay [6], 51.8%. Moreover, the growth in assay [7] is 40.5%; in assay [8], 23.5%; in [9] it was 52.4%; in assay [10], 53.2%; in [11] it was 48.1%; in assay [12], -21.8% (active). Besides, the growth in assay [13] is 27.7%; in assay [14] it was 17.6%; in assay [15], 19.1%; in assay [16], 65%; in assay [17] it was 21.5%.
